The source of these data is PubChem BioAssay AID720690 (Broad Institute, 2013).

Entries with a potency or affinity are not part of this list. Unmarked numbers belong to inactive results.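 The calls were made as follows: active = every repeat run showing a signal drop whose fitted half-maximal concentration is at most twice the top tested concentration; inconclusive = repeat runs disagree, or flat partial drop, or poor fit; inactive = the rest.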

This assay is described as follows: HEK293T cytotoxicity, dose response, cytotoxicity control for miR-122 modulator project, cell-based, activator set, cherry-pick (AID 720690).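 Also: 0% = neutral control wells and -100% = MG132 cytotoxic control wells.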 The note with it: HEK293T viability, CellTiter-Glo luminescence, 48 h; series mostly up to 26 µM; activity change, negative = cytotoxicity: at the top concentration.
On to `O=C(c1ccco1)c1cn(Cc2ccccc2Cl)c2ccccc12`, for which the “activity change, negative = cytotoxicity” value is -11.6%.

On to `COc1ccc2c(c1)c(CCN)c(C)n2Cc1ccccc1`, for which the “activity change, negative = cytotoxicity” value is -8.74%. The result for `O=C1NC(=O)N(CCC2=CCCCC2)C(=O)/C1=C\c1cccs1` reads -3.88%; that for `COc1ccc(C2SCC(=O)Nc3c2c(=O)[nH]n3C2CCCCCC2)cc1` (centres undefined), 1.34%.
